Experimental data reported in PubChem BioAssay (NCATS).
Records with an inconclusive call do not appear. Calls of active or inactive are those of the source. Calls follow the shape of the dose curve; as a rule, active = well fitted inhibition curve with a large enough effect; inconclusive = small, poorly fitted or top-dose-only effect; inactive = flat fitted curve, though single readings scatter.

How the values were obtained:
Assay in all cases: qHTS profiling for inhibitors of Plasmodium falciparum proliferation (AID 504749); also: nearly all actives have a fitted effect of over 60% in size
Details in all cases: P. falciparum in erythrocytes, SYBR Green DNA, 72 h; series mostly up to 28.7 µM
ATS95 = system: ATS95
Outline: (§1)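 Readout was DNA-dye fluorescence from lysed cultures, ex 485/em 535 nm. Parasitized red cells had grown 72 h with compound; data scaled between 0.29 uM artemisinin and DMSO wells and corrected using vehicle-only plates.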

C2A = system: C2A
Outline: as §1

CP185 = system: CP185
Outline: as §1

CP191 = system: CP191
Outline: as §1

CP192 = system: CP192
Outline: as §1

CP194 = system: CP194
Outline: as §1

CP201 = system: CP201
Outline: as §1

CP203 = system: CP203
Outline: as §1

CP211 = system: CP211
Outline: as §1

CP215 = system: CP215
Outline: as §1

Measured: Potency
Potency is read from the fitted curve at half-maximal effect.

CN1CCN(C(=O)O[C@H]2c3nccnc3C(=O)N2c2ccc(Cl)cn2)CC1
inactive: ATS95 | C2A | CP185 | CP191 | CP192 | CP194 | CP201 | CP203 | CP211 | CP215

CCCC1CCCCN1 (stereo not given)
inactive: ATS95 | C2A | CP185 | CP191 | CP192 | CP194 | CP201 | CP203 | CP215

c1ccc2c(c1)OCC(C1=NCCN1)O2 (stereo not given)
inactive: ATS95 | C2A | CP185 | CP191 | CP192 | CP194 | CP201 | CP211 | CP215

Cc1ncc(CNC(=O)N(CCCl)N=O)c(N)n1
inactive: ATS95 | C2A | CP185 | CP191 | CP192 | CP194 | CP201 | CP203 | CP211 | CP215

CN(C)CCc1ccc(O)cc1
inactive: ATS95 | C2A | CP185 | CP191 | CP192 | CP194 | CP201 | CP203 | CP211 | CP215

O=P1(NCCCl)OCCCN1CCCl (stereo not given)
inactive: ATS95 | C2A | CP185 | CP191 | CP192 | CP194 | CP201 | CP211 | CP215

Oc1ccccc1-c1ccccc1
inactive: ATS95 | C2A | CP185 | CP191 | CP192 | CP194 | CP201 | CP203 | CP211 | CP215

CCC(COC(=O)c1cc(OC)c(OC)c(OC)c1)(c1ccccc1)N(C)C (stereo not given)
inactive: ATS95 | C2A | CP185 | CP191 | CP192 | CP194 | CP201 | CP203 | CP211 | CP215

CC(C)=CC1C(C(=O)OCc2cccc(Oc3ccccc3)c2)C1(C)C (stereo not given)
inactive: ATS95 | C2A | CP185 | CP191 | CP192 | CP194 | CP201 | CP203 | CP211 | CP215

CCC(C(N)=O)N1CCCC1=O (stereo not given)
inactive: ATS95 | C2A | CP185 | CP191 | CP192 | CP194 | CP201 | CP211 | CP215

CC[N+](CC)(CC)CC
inactive: ATS95 | C2A | CP185 | CP191 | CP192 | CP194 | CP201 | CP211

O=C1NCN(c2ccccc2)C12CCN(CC1COc3ccccc3O1)CC2 (stereo not given)
inactive: ATS95 | C2A | CP185 | CP191 | CP192 | CP194 | CP201 | CP211 | CP215

C#CCOC(C(=O)OCCN(C)C)(c1ccccc1)c1ccccc1
inactive: ATS95 | C2A | CP185 | CP191 | CP192 | CP194 | CP201 | CP211 | CP215

Oc1cccc2cccnc12
inactive: ATS95 | C2A | CP185 | CP191 | CP192 | CP194 | CP201 | CP211 | CP215

COc1ccccc1N1CCNCC1
inactive: ATS95 | C2A | CP185 | CP191 | CP192 | CP194 | CP201 | CP211 | CP215

O=C(NC(O)C(Cl)(Cl)Cl)NC(O)C(Cl)(Cl)Cl (stereo not given)
inactive: ATS95 | C2A | CP185 | CP191 | CP192 | CP194 | CP201 | CP203 | CP211 | CP215

Nc1ccncc1
inactive: ATS95 | C2A | CP185 | CP191 | CP192 | CP194 | CP201 | CP203 | CP211 | CP215

c1ccc(C2CC2)c(OCC2=NCCN2)c1
inactive: ATS95 | C2A | CP185 | CP191 | CP192 | CP194 | CP201 | CP211 | CP215

OCCOc1ccccc1
inactive: ATS95 | C2A | CP185 | CP191 | CP192 | CP194 | CP201 | CP211 | CP215

Clc1ccc(COC(Cn2ccnc2)c2ccc(Cl)cc2Cl)cc1 (stereo not given)
active: ATS95 3.98 µM | C2A 11.2 µM | CP185 8.91 µM | CP191 3.16 µM | CP192 6.01 µM | CP194 6.75 µM | CP201 15.1 µM | CP203 4.26 µM | CP211 9.53 µM | CP215 4.78 µM

COc1ccc(C(=O)c2c(C)n(CCN3CCOCC3)c3ccccc23)cc1
inactive: ATS95 | C2A | CP185 | CP191 | CP192 | CP194 | CP201 | CP211 | CP215

NCCc1cc(O)c(O)cc1O
inactive: ATS95 | C2A | CP185 | CP191 | CP192 | CP194 | CP201 | CP203 | CP211 | CP215

NCC(CC(=O)O)c1ccc(Cl)cc1 (stereo not given)
inactive: ATS95 | C2A | CP185 | CP191 | CP192 | CP194 | CP201 | CP211 | CP215

CC(C)CC(N(C)C)C1(c2ccc(Cl)cc2)CCC1 (stereo not given)
inactive: ATS95 | C2A | CP185 | CP191 | CP192 | CP194 | CP201 | CP211 | CP215

CCCC(C)(COC(N)=O)COC(=O)NC(C)C (stereo not given)
inactive: ATS95 | C2A | CP185 | CP191 | CP192 | CP194 | CP201 | CP211 | CP215

CCOP(=S)(OCC)Oc1cc(C)nc(C(C)C)n1
inactive: ATS95 | C2A | CP185 | CP191 | CP192 | CP194 | CP201 | CP211 | CP215

CC(=O)[C@H]1CC[C@H]2[C@@H]3CC[C@H]4C[C@](C)(O)CC[C@]4(C)[C@H]3CC[C@]12C
inactive: ATS95 | C2A | CP185 | CP191 | CP192 | CP194 | CP201 | CP203 | CP211 | CP215

CC1NCCOC1c1ccccc1 (stereo not given)
inactive: ATS95 | C2A | CP185 | CP191 | CP192 | CP194 | CP201 | CP203 | CP211 | CP215

CC(=O)[C@H]1CC[C@H]2[C@@H]3CC[C@H]4C[C@H](O)CC[C@]4(C)[C@H]3C(=O)C[C@]12C
inactive: ATS95 | C2A | CP185 | CP191 | CP192 | CP194 | CP201 | CP211 | CP215

O=C(O)c1ccc2[nH]cc(CCCCN3CC=C(c4ccccc4)CC3)c2c1
inactive: ATS95 | C2A | CP185 | CP191 | CP192 | CP194 | CP201 | CP211 | CP215

Cn1c(CCCC(=O)O)nc2cc(N(CCCl)CCCl)ccc21
inactive: ATS95 | C2A | CP185 | CP191 | CP192 | CP194 | CP201 | CP203 | CP211 | CP215

NCC(O)c1ccc(O)cc1 (stereo not given)
inactive: ATS95 | C2A | CP185 | CP191 | CP192 | CP194 | CP201 | CP211 | CP215

NN=C(N)N
inactive: ATS95 | C2A | CP185 | CP191 | CP192 | CP194 | CP201 | CP203 | CP211 | CP215

CC(C)(C)CC(C)(C)c1ccc(O)cc1
inactive: ATS95 | C2A | CP185 | CP191 | CP192 | CP194 | CP201 | CP211 | CP215

CCN(CC)CCOC(=O)C(O)(c1ccccc1)c1ccccc1
inactive: ATS95 | C2A | CP185 | CP191 | CP192 | CP194 | CP201 | CP203 | CP211

Clc1cccc(N2CCNCC2)c1
inactive: ATS95 | C2A | CP185 | CP191 | CP192 | CP201 | CP215

c1ccc2c(c1)Nc1ccccc1S2
inactive: CP201
active: CP191 7.94 µM

CCN(CC)CCN1C(=O)CN=C(c2ccccc2F)c2cc(Cl)ccc21
inactive: C2A | CP191 | CP192 | CP201 | CP215

CCC1(C2=NCCN2)Cc2ccccc2O1 (stereo not given)
inactive: CP192
active: ATS95 8.91 µM | CP185 10 µM

CCOC(=O)C1(c2ccccc2)CCN(CCC(C#N)(c2ccccc2)c2ccccc2)CC1
active: ATS95 3.55 µM | C2A 3.55 µM | CP185 3.16 µM | CP191 3.16 µM | CP192 4.78 µM | CP201 4.26 µM | CP203 4.78 µM | CP215 4.26 µM

FC(F)(F)c1cccc(C2=CCN(CCc3ccc4ccccc4c3)CC2)c1
inactive: ATS95 | C2A | CP185 | CP192 | CP194 | CP201 | CP211 | CP215

CC(CCc1ccccc1)NC(C)C(O)c1ccc(O)cc1 (stereo not given)
inactive: CP185 | CP191 | CP192

NP(N)(=O)NC(=O)c1ccc(F)cc1
inactive: ATS95 | C2A | CP191 | CP192 | CP194 | CP201 | CP211 | CP215

CC(=O)Nc1cc([As](=O)(O)O)ccc1O
inactive: ATS95 | C2A | CP185 | CP191 | CP192 | CP194 | CP211 | CP215

C=C(C)[C@H]1Cc2c(ccc3c2O[C@@H]2COc4cc(OC)c(OC)cc4[C@@H]2C3=O)O1
inactive: ATS95 | C2A | CP185 | CP191 | CP192 | CP201 | CP211 | CP215

O=[N+]([O-])c1cc([As](=O)(O)O)ccc1O
active: CP191 3.16 µM

O=c1[nH]c2ccccc2n1CCCN1CCC(n2c(=O)[nH]c3cc(Cl)ccc32)CC1
active: C2A 11.2 µM | CP191 3.98 µM
inactive: CP201

CCCN1CCC[C@@H]2Cc3[nH]ncc3C[C@H]21
inactive: CP192 | CP194 | CP201 | CP211 | CP215

C[C@]12C/C(=C/O)C(=O)C[C@@H]1CC[C@@H]1[C@@H]2CC[C@@]2(C)[C@H]1CC[C@]2(C)O
inactive: ATS95 | C2A | CP185 | CP192 | CP194 | CP201 | CP211 | CP215
